{"source": "the supplement of paper PMC3334620", "note": "Whole data set: some 33,000 sequences, median “E-score (-0.5 to 0.5)” near -0.015, cut for the highest 2% near 0.3. The sample as a whole holds a higher share of the highest values than the screen did."}
{"molecular_target": "T1, Abf1 (UniProt P14164)", "T1 sequence": "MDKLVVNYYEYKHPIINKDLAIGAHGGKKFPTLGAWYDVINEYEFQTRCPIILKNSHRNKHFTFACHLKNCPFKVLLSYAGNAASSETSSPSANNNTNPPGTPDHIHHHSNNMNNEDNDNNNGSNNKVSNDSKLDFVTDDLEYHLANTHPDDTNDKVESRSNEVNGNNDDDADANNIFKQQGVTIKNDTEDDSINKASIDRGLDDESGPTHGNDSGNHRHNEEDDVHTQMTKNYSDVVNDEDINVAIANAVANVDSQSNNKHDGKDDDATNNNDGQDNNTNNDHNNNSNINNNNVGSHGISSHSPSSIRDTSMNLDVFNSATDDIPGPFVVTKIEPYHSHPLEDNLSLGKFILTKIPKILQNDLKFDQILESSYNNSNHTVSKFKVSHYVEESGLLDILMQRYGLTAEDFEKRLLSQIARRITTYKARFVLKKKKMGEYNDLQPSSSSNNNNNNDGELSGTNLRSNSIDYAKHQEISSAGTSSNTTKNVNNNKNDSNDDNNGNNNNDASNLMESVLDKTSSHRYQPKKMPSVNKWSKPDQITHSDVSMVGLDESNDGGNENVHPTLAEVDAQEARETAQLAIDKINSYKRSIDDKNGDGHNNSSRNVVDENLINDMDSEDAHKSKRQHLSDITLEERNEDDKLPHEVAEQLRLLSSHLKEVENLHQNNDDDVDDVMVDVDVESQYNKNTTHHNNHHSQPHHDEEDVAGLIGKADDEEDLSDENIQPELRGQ", "assay": "PBM E-score (8-mer binding enrichment) (E-score (-0.5 to 0.5)); higher = stronger / more preferred TF binding", "details": "protein concentration: 200 nM; construct: GST-full length", "method": "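Universal 'all 10-mer' protein binding microarrays (Agilent AMADID 015681) probed with GST-tagged S. cerevisiae TFs (full-length or DBD) made by in vitro transcription/translation (PURExpress), about 100-200 nM. Bound TF was detected with fluorescent anti-GST. Each ungapped 8-mer (which stands for itself and its reverse complement) is scored by the PBM enrichment score (E-score), a modified Wilcoxon-Mann-Whitney statistic from -0.5 to +0.5, computed with the Universal PBM Analysis Suite. Scale: above 0.35 generally sequence-specific binding.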"}
{"sequence": "CTCGTCAG", "PBM E-score": 0.182}
{"sequence": "GAGTGAAC", "PBM E-score": -0.115}
{"sequence": "AAATACGG", "PBM E-score": 0.314}
{"sequence": "AAATCACA", "PBM E-score": 0.0176}
{"sequence": "CTCAAAAG", "PBM E-score": -0.0587}
{"sequence": "TCCGGCGA", "PBM E-score": 0.069}
{"sequence": "GGGAGGCA", "PBM E-score": -0.284}
{"sequence": "ATTATGTC", "PBM E-score": 0.303}
{"sequence": "CGACGATA", "PBM E-score": 0.373}
{"sequence": "GAGATATA", "PBM E-score": 0.147}
{"sequence": "CAGACGAC", "PBM E-score": 0.191}
{"sequence": "CGAGAGAA", "PBM E-score": 0.0467}
{"sequence": "CATCGTCC", "PBM E-score": 0.137}
{"sequence": "GCGTCATA", "PBM E-score": 0.138}
{"sequence": "AAGACAAT", "PBM E-score": 0.138}
{"sequence": "ATTTATAA", "PBM E-score": 0.176}
{"sequence": "AGTGGCGA", "PBM E-score": 0.0606}
{"sequence": "AGGACAAA", "PBM E-score": 0.121}
{"sequence": "CGGACGAG", "PBM E-score": 0.191}
{"sequence": "CCCGCTAG", "PBM E-score": -0.157}
{"sequence": "GATCGCGC", "PBM E-score": 0.121}
{"sequence": "CATCGTGC", "PBM E-score": 0.314}
{"sequence": "AATAATTA", "PBM E-score": 0.2}
{"sequence": "GGACGGTA", "PBM E-score": 0.134}
{"sequence": "AGTCACTC", "PBM E-score": 0.232}
{"sequence": "GATGACAC", "PBM E-score": 0.337}
{"sequence": "ATAAGGAT", "PBM E-score": -0.00817}
{"sequence": "CGTATCAA", "PBM E-score": 0.343}
{"sequence": "AGCCGTAA", "PBM E-score": 0.193}
{"sequence": "CACGACAA", "PBM E-score": 0.25}
{"sequence": "CGACGTAC", "PBM E-score": 0.322}
{"sequence": "CTAATGCC", "PBM E-score": -0.208}
{"sequence": "CCTACGCC", "PBM E-score": -0.0667}
{"sequence": "CGAGTCAA", "PBM E-score": -0.0144}
{"sequence": "GAAATCAC", "PBM E-score": 0.322}
{"sequence": "GCCTACCC", "PBM E-score": -0.25}
{"sequence": "CCGAACCG", "PBM E-score": -0.0651}
{"sequence": "ACATACTA", "PBM E-score": 0.109}
{"sequence": "GGTATATA", "PBM E-score": 0.161}
{"sequence": "TAAGATGA", "PBM E-score": 0.182}
{"sequence": "CGGTGACA", "PBM E-score": 0.399}
{"sequence": "AATGATTA", "PBM E-score": 0.273}
{"sequence": "CCATATCA", "PBM E-score": 0.163}
{"sequence": "CGTGCACA", "PBM E-score": 0.196}
{"sequence": "GAACGAGA", "PBM E-score": 0.0551}
{"sequence": "ACAGGGGG", "PBM E-score": -0.357}
{"sequence": "ATACGGTG", "PBM E-score": 0.297}
{"sequence": "ATGACTGA", "PBM E-score": -0.0877}
{"sequence": "TGCGACAA", "PBM E-score": 0.0936}
{"sequence": "ATAATGAG", "PBM E-score": 0.117}
{"sequence": "CGAATGAA", "PBM E-score": -0.164}
{"sequence": "AATCACTC", "PBM E-score": 0.224}
{"sequence": "GACGGCTA", "PBM E-score": 0.0813}
{"sequence": "AATTCACT", "PBM E-score": -0.102}
{"sequence": "ATATAAAT", "PBM E-score": 0.3}
{"sequence": "CGACCCTC", "PBM E-score": -0.152}
{"sequence": "AATTTATA", "PBM E-score": 0.191}
{"sequence": "AATACGAC", "PBM E-score": 0.278}
{"sequence": "AGTACTCA", "PBM E-score": -0.0128}
{"sequence": "ATCGCCAC", "PBM E-score": 0.275}
{"sequence": "GGGTTTGA", "PBM E-score": 0.121}
{"sequence": "AAACAACG", "PBM E-score": 0.0689}
{"sequence": "ATAATTAA", "PBM E-score": 0.274}
{"sequence": "CATCATCA", "PBM E-score": 0.254}
{"sequence": "AGACGTGA", "PBM E-score": 0.227}
{"sequence": "ACGGACGG", "PBM E-score": 0.077}
{"sequence": "AGTTCTTC", "PBM E-score": -0.0427}
{"sequence": "AGCGGACT", "PBM E-score": -0.23}
{"sequence": "AAATCAAT", "PBM E-score": 0.142}
{"sequence": "ACGAAGAC", "PBM E-score": 0.308}
{"sequence": "ATTAGATC", "PBM E-score": -0.00144}
{"sequence": "AGTACGAA", "PBM E-score": 0.368}
{"sequence": "ATAACCCA", "PBM E-score": -0.0314}
{"sequence": "GTATATAA", "PBM E-score": 0.286}
{"sequence": "ATTTTACC", "PBM E-score": 0.11}
{"sequence": "CGTATAAG", "PBM E-score": 0.349}
{"sequence": "TCGTTTAA", "PBM E-score": 0.341}
{"sequence": "CCGTACGC", "PBM E-score": 0.241}
{"sequence": "GCGTCGTA", "PBM E-score": 0.418}
{"sequence": "ATATCACG", "PBM E-score": 0.401}
{"sequence": "CAATGCCC", "PBM E-score": -0.0566}
{"sequence": "CGTTACCC", "PBM E-score": -0.152}
{"sequence": "CGTCCTAC", "PBM E-score": -0.0375}
{"sequence": "GTGATGAA", "PBM E-score": 0.207}
{"sequence": "GTGTGACA", "PBM E-score": 0.116}
{"sequence": "CTTAGTGA", "PBM E-score": 0.305}
{"sequence": "GAAATGAA", "PBM E-score": 0.164}
{"sequence": "GCGTACAC", "PBM E-score": 0.0451}
{"sequence": "CTGATAAA", "PBM E-score": 0.112}
{"sequence": "CACGACGG", "PBM E-score": 0.356}
{"sequence": "CTGACAGA", "PBM E-score": 0.0348}
{"sequence": "AGTGATAA", "PBM E-score": 0.445}
{"sequence": "ATAATAAA", "PBM E-score": 0.2}
{"sequence": "CAGTAGGA", "PBM E-score": -0.109}
{"sequence": "CGTCATCC", "PBM E-score": 0.167}
{"sequence": "CAGTCGGG", "PBM E-score": 0.0146}
{"sequence": "GCTCGTGA", "PBM E-score": 0.0759}
{"sequence": "CATATCAG", "PBM E-score": 0.0515}
{"sequence": "TAGCGAAA", "PBM E-score": -0.00307}
{"sequence": "TCAGGACA", "PBM E-score": 0.156}
{"sequence": "CCTGACAG", "PBM E-score": -0.0556}
{"sequence": "ACACGAAA", "PBM E-score": 0.288}
{"sequence": "GGATAACA", "PBM E-score": 0.0228}
{"sequence": "ATCATTCG", "PBM E-score": 0.332}
{"sequence": "AGTACGAG", "PBM E-score": 0.00494}
{"sequence": "CGCCGTCC", "PBM E-score": 0.308}
{"sequence": "CTTCAGAA", "PBM E-score": -0.179}
{"sequence": "AAATATGC", "PBM E-score": 0.0361}
{"sequence": "GGATGACA", "PBM E-score": 0.253}
{"sequence": "AAATGATG", "PBM E-score": 0.318}
{"sequence": "AGATATCC", "PBM E-score": 0.232}
